Results from PubChem BioAssay AID590 (National Center for Advancing Translational Sciences (NCATS), 2007).
Among all 59,000 compounds or so, about 6,500 (11%) were called active. Roughly 15% stayed inconclusive and do not appear here. Rule as the data show it: active = max dye-equivalent concentration above about 10 nM; inconclusive = mostly about 1.1 nM to 9.6 nM; inactive = weaker than that. Many of the other results were omitted from the sample, so actives are more common in it than they were.

Test: qHTS Assay for Spectroscopic Profiling in A350 Spectral Region
Settings: Compound autofluorescence, 340/450 nm, Alexa 350 dye-equivalents; stronger effect = higher value
For `CC(=O)NC(C)c1nc2ccccc2n1Cc1ccccc1F` (stereo not given), the max dye-equivalent concentration was “inactive”.
For `CCNc1ncc2ncc(=O)n(Cc3cccc(OC)c3)c2n1`, the max dye-equivalent concentration was 16 nM (active).
For `C/C(N)=C(\C#N)C(=O)NCCc1ccccn1`, the max dye-equivalent concentration was 12 nM (active).
With `COC(=O)c1ccc(N(CC(=O)NC2CCCC2)C(=O)CNC(=O)c2ccco2)cc1` the max dye-equivalent concentration was “inactive”.
For `CCOC(=O)CSc1nnc(CNC(=O)c2ccco2)n1-c1ccc(F)cc1`, the max dye-equivalent concentration was “inactive”.
For `COC(=O)Cc1cc(=O)n(-c2nc3ccccc3s2)[nH]1`, the max dye-equivalent concentration was “inactive”.
For `COCCCN1C(=O)c2ccc(C(=O)Nc3ccc(OC)cc3OC)cc2C1=O`, the max dye-equivalent concentration was “inactive”.
In the case of `O=C(Nc1ncccn1)c1cccs1`, the max dye-equivalent concentration is reported as “inactive”.
For `O=C(O)CCCc1ccccc1`, the max dye-equivalent concentration was “inactive”.
In the case of `Cc1ccc(C)n1-c1ccncc1`, the max dye-equivalent concentration is reported as “inactive”.
For `CCOc1ccccc1C(=O)NCCCn1ccnc1`, the max dye-equivalent concentration was “inactive”.
With `Brc1ccc(Nc2c3c(nc4ncnn24)CCC3)cc1` the max dye-equivalent concentration was “inactive”.
In the case of `CCCCn1c(=S)[nH]c2ncccc2c1=O`, the max dye-equivalent concentration is reported as “inactive”.
In the case of `Fc1ccccc1CCNc1nnnn1-c1ccccc1`, the max dye-equivalent concentration is reported as “inactive”.
For `CC(C)OC(=O)C(C#N)c1nc2ccccc2nc1N1CCN(Cc2ccc3c(c2)OCO3)CC1` (stereo not given), the max dye-equivalent concentration was 120 nM (active).
For `CS(=O)(=O)N(C(=O)NC(=O)NC1CCS(=O)(=O)C1)C1CCCCC1` (stereo not given), the max dye-equivalent concentration was “inactive”.
In the case of `CCN(CC)CCCNC(=O)c1cc(-c2cccc(Cl)c2)on1`, the max dye-equivalent concentration is reported as “inactive”.
With `Cc1cccc(N=C2NC(=O)CS2)c1C` the max dye-equivalent concentration was “inactive”.
With `O=C(CSc1nnc(-c2cccs2)n1-c1ccccc1)N1CCN(C(=O)c2ccco2)CC1` the max dye-equivalent concentration was “inactive”.
In the case of `CC(=O)Nc1cccc2c1[n+]([O-])c(C)c(C)[n+]2[O-]`, the max dye-equivalent concentration is reported as “inactive”.
In the case of `Cc1ccc(S(=O)(=O)Nc2ccccc2CNc2c(C)n(C)n(-c3ccccc3)c2=O)cc1`, the max dye-equivalent concentration is reported as “inactive”.
With `C=CCn1c(N)c(C(=O)OCC(C)C)c2nc3ccccc3nc21` the max dye-equivalent concentration was 4500 nM (active).
For `c1ccc(CNc2ncncc2-c2cccnc2)cc1`, the max dye-equivalent concentration was “inactive”.
With `CC(=O)Nc1ccc(NS(=O)(=O)c2cc(C)sc2C)cc1` the max dye-equivalent concentration was “inactive”.
In the case of `COc1ccc(OC)c(S(=O)(=O)Nc2ccccc2F)c1`, the max dye-equivalent concentration is reported as 75 nM (active).
In the case of `O=c1[nH]c(-c2ccccc2)c(-c2ccccc2)[nH]1`, the max dye-equivalent concentration is reported as 14 nM (active).
For `COCCNC(=O)c1snc2ccc(Cl)cc12`, the max dye-equivalent concentration was 46 nM (active).
For `Cc1csc(NC(=O)CN2CCCCCC2)n1`, the max dye-equivalent concentration was “inactive”.
In the case of `CCN1CCCC1CNc1ncnc2c1[nH]c1ccc(F)cc12` (stereo not given), the max dye-equivalent concentration is reported as 14 nM (active).
For `COc1ccc2nc(NC3=NCN(CC4CCCO4)CN3)nc(C)c2c1` (stereo not given), the max dye-equivalent concentration was 82 nM (active).
With `CC(C)(C)c1cc(C(=O)NCc2cccnc2)ccn1` the max dye-equivalent concentration was “inactive”.
In the case of `O=c1c(F)cn(C2CCCO2)c(=O)n1Cc1ccccc1Cl` (stereo not given), the max dye-equivalent concentration is reported as “inactive”.
In the case of `COCC(C)NC(=O)c1ccc(Cl)c(Cl)c1` (stereo not given), the max dye-equivalent concentration is reported as “inactive”.
With `CC[C@]1(O)CC2CN(CCc3c([nH]c4ccccc34)[C@@](C(=O)OC)(c3cc4c(cc3OC)N(C=O)[C@H]3[C@@](O)(C(=O)OC)[C@H](OC(C)=O)[C@]5(CC)C=CCN6CC[C@]43[C@@H]65)C2)C1` (stereo not given in full) the max dye-equivalent concentration was “inactive”.
In the case of `COCCn1c(CN2CCC(Cc3ccccc3)CC2)nc2c1c(=O)n(C)c(=O)n2C`, the max dye-equivalent concentration is reported as “inactive”.
For `COc1ccc(N2C(=O)CCC(C(=O)N(C)C3CCCCC3)C2c2ccc(OC)c(OC)c2)cc1` (stereo not given), the max dye-equivalent concentration was “inactive”.
In the case of `CCCCCn1c(SCCC(C)C)nc2c1c(=O)[nH]c(=O)n2C`, the max dye-equivalent concentration is reported as “inactive”.
In the case of `COc1ccc2c(c1OC)C(=O)N(c1ncn[nH]1)C2`, the max dye-equivalent concentration is reported as “inactive”.
In the case of `CC(C)C(c1nnnn1C1CCCC1)N1CCN(c2ccccc2F)CC1` (stereo not given), the max dye-equivalent concentration is reported as “inactive”.
In the case of `C=CCn1c(SCC(=O)Nc2nc3ccccc3s2)nnc1-c1ccccc1O`, the max dye-equivalent concentration is reported as “inactive”.
For `CCOc1ccc2[nH]c(=O)c(CN(Cc3nnnn3Cc3ccccc3)CC3CCCO3)cc2c1` (stereo not given), the max dye-equivalent concentration was 150 nM (active).
With `CCc1nnc(NC(=O)c2ccc(S(=O)(=O)NC3CCCCC3)cc2)s1` the max dye-equivalent concentration was “inactive”.
With `Cc1ccccc1NC(=O)Cc1nnc(SCC(=O)N2CCN(c3ccccc3)CC2)n1C` the max dye-equivalent concentration was “inactive”.
In the case of `COc1ccc(C(=O)NC(=O)CSc2nnc(-c3ccco3)n2-c2ccccc2)cc1`, the max dye-equivalent concentration is reported as “inactive”.
In the case of `COc1cccc(CN2C(=O)CCC2(C)C(=O)NC2CCCCCC2)c1` (stereo not given), the max dye-equivalent concentration is reported as “inactive”.
With `CCn1c(=O)cc(SCC(=O)NCc2ccc3c(c2)OCO3)c2ccccc21` the max dye-equivalent concentration was “inactive”.
For `COc1ccc(OC)c(NC(=O)Cn2c(=O)oc3ccccc32)c1`, the max dye-equivalent concentration was “inactive”.
With `CC(C)(C)c1nc(NCC2CCCO2)c2nnn(Cc3ccccc3)c2n1` (stereo not given) the max dye-equivalent concentration was “inactive”.
For `O=c1c(-c2ccc(F)cc2)nc2cnc(N3CCNCC3)nc2n1Cc1cccs1`, the max dye-equivalent concentration was 16 nM (active).
With `CC(=O)NCCc1ccc(S(=O)(=O)N(C)C2CCS(=O)(=O)C2)cc1` (stereo not given) the max dye-equivalent concentration was “inactive”.
With `CCCc1[nH]nc2c1C(c1ccc(OC)c(Cn3nc(C)c(Br)c3C)c1)C(C#N)=C(N)O2` (stereo not given) the max dye-equivalent concentration was “inactive”.
In the case of `COc1ccc(OC)c([C@H](O)CNC(=O)CN)c1`, the max dye-equivalent concentration is reported as “inactive”.
For `O=C(CN1C(=O)CCS(=O)(=O)c2ccccc21)NCc1ccc(F)cc1`, the max dye-equivalent concentration was “inactive”.
With `CC1(N2CCOCC2)CC2(O)C(=[N+]1[O-])CCc1nonc12` (stereo not given) the max dye-equivalent concentration was “inactive”.
For `COc1ccccc1NC(=O)C1=C(C)NC2=C(C(=O)CCC2)C1c1ccc(C)o1` (stereo not given), the max dye-equivalent concentration was 16 nM (active).
For `CC1(C)CC(=O)NC=C(c2ccccc2)C1`, the max dye-equivalent concentration was “inactive”.
With `COc1ccc2[nH]c(=O)c(CN(CC3CCCO3)C(=O)Nc3ccccc3)cc2c1` (stereo not given) the max dye-equivalent concentration was 100 nM (active).
With `O=S(=O)(NCc1cccnc1)c1ccc(Br)s1` the max dye-equivalent concentration was “inactive”.
With `O=C(Nc1nc2ccc(S(=O)(=O)N3CCCC3)cc2s1)C1CCCO1` (stereo not given) the max dye-equivalent concentration was “inactive”.
For `CC(C)NC(=O)N1CC[C@@]2(CCCN(C(=O)c3cccn3C)C2)C1`, the max dye-equivalent concentration was “inactive”.
For `CCN1CCCC1CNC(=O)Cn1cnc2ccc(S(=O)(=O)N3CCC(C)CC3)cc2c1=O` (stereo not given), the max dye-equivalent concentration was “inactive”.
With `O=C(Nc1ccc(Oc2ccccc2)cc1)c1ccco1` the max dye-equivalent concentration was “inactive”.
With `Cc1nc2nc3c(cn2n1)C(=O)CC(c1ccccc1)C3` (stereo not given) the max dye-equivalent concentration was “inactive”.
In the case of `CN1C(=O)c2ccc(NC(=O)C3CCCCC3)cc2C1=O`, the max dye-equivalent concentration is reported as 320 nM (active).
With `CC(Oc1ccc(Cl)cc1)C(=O)Nc1ncccn1` (stereo not given) the max dye-equivalent concentration was “inactive”.
With `C=CCn1c(COc2cccc3cccnc23)nnc1SCC(=O)OC` the max dye-equivalent concentration was “inactive”.
In the case of `COCCNC(=O)C(c1ccc(C)o1)N(Cc1ccccc1)C(=O)Cn1nnc2ccccc21` (stereo not given), the max dye-equivalent concentration is reported as “inactive”.
With `CC(C[N+](C)(C)C)OC(N)=O` (stereo not given) the max dye-equivalent concentration was “inactive”.
With `O=C(c1cccc(F)c1)N1CCC2(CCCN(Cc3ccncc3)C2)CC1` the max dye-equivalent concentration was “inactive”.
In the case of `O=P(O)(CP(=O)(c1ccccc1)c1ccccc1)c1ccccc1`, the max dye-equivalent concentration is reported as “inactive”.
